# Publication PMC3218832
# How the values were obtained:
# Assay in all cases: protein binding microarray; high values mean tight binding
# Settings in all cases: dsDNA, one strand shown
# RELARELA (p65 homodimer) = RELARELA (p65 homodimer) (Homo sapiens, UniProt Q04206 1-307)
# p50p50 homodimer = p50p50 homodimer (Homo sapiens, UniProt P19838 7-356)
# p52p52 homodimer = molecular target: T1, p52p52 homodimer (Homo sapiens, UniProt Q00653 4-332)
# T1 sequence: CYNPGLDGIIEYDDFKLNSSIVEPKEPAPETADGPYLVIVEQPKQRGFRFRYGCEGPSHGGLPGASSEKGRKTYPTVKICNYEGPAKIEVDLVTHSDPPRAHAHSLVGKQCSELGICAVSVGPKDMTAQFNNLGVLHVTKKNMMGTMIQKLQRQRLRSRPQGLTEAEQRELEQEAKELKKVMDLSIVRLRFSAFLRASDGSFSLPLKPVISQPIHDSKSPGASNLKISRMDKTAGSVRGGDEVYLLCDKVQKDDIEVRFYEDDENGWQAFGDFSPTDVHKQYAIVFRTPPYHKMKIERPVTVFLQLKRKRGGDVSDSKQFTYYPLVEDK
# [1] = molecular target: RELA (p65) subunit of heterodimer;p50 subunit (Homo sapiens;Homo sapiens, UniProt Q04206;P19838 1-307;7-356)
# [2] = molecular target: RELA (p65) subunit of heterodimer;p52 subunit (Homo sapiens;Homo sapiens, UniProt Q04206;Q00653 1-307;4-332)
# RELB subunit;p50 subunit = RELB subunit;p50 subunit (Homo sapiens;Homo sapiens, UniProt Q01201;P19838 120-401;7-356)
# RELB subunit;p52 subunit = molecular target: T2, RELB subunit;p52 subunit (Homo sapiens;Homo sapiens, UniProt Q01201;Q00653 120-401;4-332)
# T2 sequence 1: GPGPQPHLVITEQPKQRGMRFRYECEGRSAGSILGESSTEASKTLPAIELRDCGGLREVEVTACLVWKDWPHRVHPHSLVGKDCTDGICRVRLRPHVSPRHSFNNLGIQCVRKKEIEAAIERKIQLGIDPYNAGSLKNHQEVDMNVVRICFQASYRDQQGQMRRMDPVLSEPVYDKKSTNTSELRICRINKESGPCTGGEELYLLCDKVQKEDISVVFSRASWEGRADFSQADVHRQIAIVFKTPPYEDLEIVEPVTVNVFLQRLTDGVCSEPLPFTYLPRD
# T2 sequence 2: T1 sequence
# [3] = molecular target: C-Rel subunit;p50 subunit (Homo sapiens;Homo sapiens, UniProt Q04864;P19838 1-285;7-356)
# [4] = molecular target: T3, C-Rel subunit;p52 subunit (Homo sapiens;Homo sapiens, UniProt Q04864;Q00653 1-285;4-332)
# T3 sequence 1: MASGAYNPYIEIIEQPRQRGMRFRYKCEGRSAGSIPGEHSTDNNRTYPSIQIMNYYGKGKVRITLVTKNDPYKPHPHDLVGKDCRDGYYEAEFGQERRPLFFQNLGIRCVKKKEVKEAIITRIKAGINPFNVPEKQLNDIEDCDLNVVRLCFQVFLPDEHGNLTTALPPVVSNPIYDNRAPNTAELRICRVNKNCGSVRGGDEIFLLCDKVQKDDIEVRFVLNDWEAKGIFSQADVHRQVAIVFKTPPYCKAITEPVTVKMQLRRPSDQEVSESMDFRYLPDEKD
# T3 sequence 2: T1 sequence
# RELARELA (p65 homodimer), sequence (Q04206 1-307): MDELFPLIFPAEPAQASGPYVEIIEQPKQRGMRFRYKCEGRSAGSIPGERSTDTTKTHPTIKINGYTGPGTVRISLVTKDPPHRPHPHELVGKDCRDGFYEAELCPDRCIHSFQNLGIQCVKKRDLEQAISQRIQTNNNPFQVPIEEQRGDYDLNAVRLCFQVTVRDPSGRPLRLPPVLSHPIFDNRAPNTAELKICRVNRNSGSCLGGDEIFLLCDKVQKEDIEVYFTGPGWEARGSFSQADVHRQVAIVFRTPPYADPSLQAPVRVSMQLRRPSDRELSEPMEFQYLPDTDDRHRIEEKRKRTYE
# RELA (p65) subunit of heterodimer;p50 subunit, sequence (Q04206 1-307, chain 1 of 2): as the sequence (Q04206 1-307) above
# RELA (p65) subunit of heterodimer;p50 subunit, sequence (P19838 7-356, chain 2 of 2): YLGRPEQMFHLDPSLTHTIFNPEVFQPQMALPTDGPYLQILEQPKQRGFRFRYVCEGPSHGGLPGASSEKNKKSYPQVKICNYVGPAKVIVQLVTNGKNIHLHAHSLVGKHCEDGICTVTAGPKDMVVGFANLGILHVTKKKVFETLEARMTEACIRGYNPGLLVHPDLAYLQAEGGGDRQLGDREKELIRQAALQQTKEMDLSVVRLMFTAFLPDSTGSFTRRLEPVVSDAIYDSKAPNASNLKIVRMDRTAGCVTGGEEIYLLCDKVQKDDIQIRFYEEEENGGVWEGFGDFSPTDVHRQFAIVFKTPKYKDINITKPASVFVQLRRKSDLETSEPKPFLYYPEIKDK
# p50p50 homodimer, sequence (P19838 7-356): as the sequence (P19838 7-356, chain 2 of 2) above
Sequence,binding signal (RELARELA (p65 homodimer)) [z-score],binding signal (p50p50 homodimer) [z-score],binding signal (p52p52 homodimer) [z-score],binding signal [1] [z-score],binding signal [2] [z-score],binding signal (RELB subunit;p50 subunit) [z-score],binding signal (RELB subunit;p52 subunit) [z-score],binding signal [3] [z-score],binding signal [4] [z-score]
AGGTTCGCCCT,-0.645,-1.28,-0.726,-0.876,-0.838,-0.727,-0.728,-1.03,-0.838
GAAGGTCTCCT,-0.533,-2.58,-0.69,-0.982,-0.897,-1.22,-1.02,-1.58,-0.76
CAAGAGTCCCC,0.465,1.31,1.01,1.4,1.06,1.44,1.28,0.916,0.77
GAAATGCTCCC,-0.193,-0.556,-0.401,-0.482,-0.537,-0.542,-0.819,-0.726,-0.598
CGGTGGATCCC,0.0568,0.42,2.32,0.748,1.33,0.911,1.38,0.293,1.43
CAGAGATTCCT,0.143,-1.43,-0.492,-0.806,-0.992,-1.16,-1,-0.64,-0.606
CGATATATCCC,0.113,-0.443,-0.0767,-0.33,-0.28,-0.357,-0.154,-0.427,-0.465
AGATGAACCCC,-0.232,-0.284,-0.287,-0.402,-0.342,-0.255,-0.0728,-0.464,-0.256
AGGTTGGCCCC,-0.789,-0.369,-0.374,-0.277,-0.287,-0.0488,-0.238,-0.00473,0.0517
GAAGATACCCT,-0.565,0.622,0.0699,0.217,0.0853,0.142,0.032,-0.0626,2.91e-05
AGGAGCGCCCC,-0.227,-0.229,0.018,0.186,0.348,-0.0805,0.162,0.0948,0.277
CGGTAGCCCCT,0.0258,0.991,0.543,0.402,0.598,0.503,0.728,0.38,0.45
AGATTCGCCCC,0.366,0.156,0.127,0.288,0.219,0.292,0.48,0.611,-0.0556
CAGGGGATCCC,1.59,1.03,1.66,1.73,1.49,1.12,1.18,0.893,1.42
GAGGGCCTCCT,-0.673,-1.05,-0.564,-0.901,-0.776,-0.873,-0.69,-1.21,-0.843
CAAAGCGTCCT,-0.639,-1.46,-0.572,-0.956,-0.873,-0.99,-0.804,-1.53,-0.973
AGAAGTCCCCC,0.863,1.4,1.58,1.97,1.75,2.05,2.01,1.53,1.63
GGGATAGTCCC,2.07,0.707,2.94,1.82,2.15,1.87,1.6,1.32,1.96
GGAGGTATCCC,-0.331,-1.01,-0.304,-0.519,-0.401,-0.488,-0.395,-0.57,-0.276
AAGTGTGTCCT,-0.0699,-1.1,-0.57,-0.888,-0.62,-0.808,-0.709,-0.908,-0.763

Sequence,binding signal (RELARELA (p65 homodimer)) [z-score],binding signal (p50p50 homodimer) [z-score],binding signal (p52p52 homodimer) [z-score],binding signal [1] [z-score],binding signal [2] [z-score],binding signal (RELB subunit;p50 subunit) [z-score],binding signal (RELB subunit;p52 subunit) [z-score],binding signal [3] [z-score],binding signal [4] [z-score]
AAAGAATTCCC,2.27,1.08,1.36,1.57,1.25,1.07,0.975,1.54,1.12
CGGGAACCCCC,2.26,0.986,2.98,2.47,2.46,1.67,2.34,2.01,2.86
AAAGTTGCCCC,1,0.606,0.147,0.949,0.337,0.677,0.595,1.26,0.617
GGAGAACCCCC,0.892,1.01,1.75,1.88,1.77,1.42,1.59,1.21,1.74
CGGAGTATCCC,0.97,-0.805,-0.256,0.294,-0.0559,-0.605,-0.711,-0.0452,-0.0756
CGGAGGCCCCC,-1.02,0.282,-0.0558,0.494,0.175,-0.0407,0,0.165,0.393
GAAAGACCCCC,-0.269,0.985,0.754,1.12,1.17,0.92,1.03,0.485,0.846
CGGTGTCTCCC,-0.108,-0.00286,0.283,0.0635,0.211,-0.121,0.143,-0.0512,0.354
GGGTATATCCC,1.19,0.245,2.43,0.931,1.62,0.847,0.92,0.341,1.12
GGAGGTACCCT,-0.125,0.0465,-0.0665,0.0938,0.0265,0.0938,-0.25,-0.0429,0.0544
GGATATCTCCC,0.156,0.192,0.0332,0.149,0.0232,0.028,-0.143,-0.122,-0.036
CGAGGCTTCCT,-0.994,-2.47,-0.827,-1.09,-1.19,-1.31,-1.05,-1.49,-1.05
GAAGACACCCC,-0.516,-0.135,-0.303,-0.324,-0.316,-0.183,0.105,-0.163,-0.242
AAGAGGCTCCC,-0.428,-1.01,-0.505,-0.958,-0.845,-0.665,-0.714,-1.12,-0.72
AAATGACCCCT,-0.474,0.593,0.182,0.135,0.303,0.241,0.325,-0.224,0.165
AAGTTTCCCCT,1.76,1.73,2.41,2.47,2.06,2.72,2.65,2.01,1.96
CAGTGAGTCCC,0.14,0.525,0.308,0.411,0.115,0.511,0.164,0.393,0
CGGGAAGCCCT,0.636,-0.369,-0.0378,-0.188,0.0317,-0.513,-0.178,-0.133,0.19
GAAGGCATCCT,-0.848,-1.34,-0.851,-1.13,-1.21,-1.29,-1.12,-1.72,-1.14
CAAAAGACCCT,-0.503,0.305,-0.0206,0,0.196,-0.111,-0.0281,-0.615,0.0358

Sequence,binding signal (RELARELA (p65 homodimer)) [z-score],binding signal (p50p50 homodimer) [z-score],binding signal (p52p52 homodimer) [z-score],binding signal [1] [z-score],binding signal [2] [z-score],binding signal (RELB subunit;p50 subunit) [z-score],binding signal (RELB subunit;p52 subunit) [z-score],binding signal [3] [z-score],binding signal [4] [z-score]
AAGTACCTCCT,0.111,0.67,0.0441,0.737,-0.123,0.852,0.227,0.224,-0.202
CAGTGAACCCC,-0.0364,-0.483,-0.201,-0.227,-0.346,-0.298,-0.205,-0.189,-0.119
GGAGATTCCCC,2.94,1.13,2.51,2.35,2.22,2.06,2.22,1.88,2.2
GAAGTGGCCCC,-1.02,-0.225,-0.401,-0.503,-0.265,-0.183,-0.112,-0.347,-0.316
GGATGATTCCT,0.0919,-1.32,-0.648,-0.708,-0.749,-0.941,-0.913,-0.706,-0.54
GAGAGCGCCCT,-0.857,-1.91,-0.661,-0.903,-1.01,-1,-0.95,-1.31,-0.822
CGATATTTCCT,0.574,-0.558,-0.405,-0.302,-0.495,-0.725,-0.422,-0.166,-0.154
GAGGTTATCCT,-0.457,-0.539,-0.329,-0.899,-0.657,-0.734,-0.759,-1.3,-0.681
AAATGTGCCCC,0.655,-0.0191,0.195,0.499,0.0761,0.0211,0.23,0.81,0.211
CAAATGCCCCT,0.347,1.15,1.14,1.2,1.19,1.21,1.47,0.882,1.38
AAGAAATTCCC,2.91,1.19,1.64,1.53,1.32,1.27,1.39,1.36,1.67
AGAGAGGTCCT,0.413,-1.58,-0.36,-0.866,-0.592,-0.624,-0.363,-1.31,-0.537
GAGGAAATCCT,0.229,-0.905,-0.463,-0.399,-0.425,-0.858,-0.718,-0.315,-0.369
AGAAACTTCCC,2.01,0.652,0.45,0.846,0.818,0.409,0.541,0.576,0.741
AAGGTATTCCT,-0.0185,-0.222,-0.0124,-0.477,-0.138,-0.322,-0.266,-0.255,-0.012
AAATATCTCCC,0.144,0.445,0.105,0.12,-0.105,0.365,0.153,-0.0256,-0.0762
GAAATCGCCCC,0.357,0.544,0.298,0.401,0.557,0.494,0.759,0.842,0.389
AGGTATACCCT,-0.0429,-0.139,-0.102,-0.262,-0.241,-0.242,-0.17,-0.467,-0.258
CAAGGGTCCCT,-0.447,0.337,0.26,-0.269,0.0513,0.363,0.276,-0.315,-0.166
CGATTTCCCCT,1.73,1.66,2.21,2.26,1.96,2.39,2.23,1.83,1.81
